# HT1080NT lethal: qHTS for induction of synthetic lethality in tumor cells producing 2HG: qHTS for the HT-1080-NT fibrosarcoma cell line. Potency, µM (series often up to 46.1 µM), hits mostly cytotoxic. HT-1080-NT fibrosarcoma viability, CellTiter-Glo ATP luminescence, 48 h. AID 686970, 2013. 360,000 tested, 1.6% active;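 also: NT is the 2HG producing partner of a matched IDH1 knockdown line; nearly all actives have a fitted effect of over 55% in size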
#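 Fibrosarcoma NT cells, 750 per well in 5% FBS RPMI, were exposed to compound for 48 hours. Viability: CellTiter-Glo luminescence.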
# IL-1B inflam inh: qHTS for Inhibitors of Inflammasome Signaling: IL-1-beta AlphaLISA Primary Screen; THP-1 LPS/ATP IL-1B secretion, AlphaLISA, 16 h; stronger effect = lower value; activity change, % at 57.5 µM; 360,000 tested, 4.7% active; AID 743279, 2014; in the data active = activity change below about -50%; inconclusive = mostly about -30% to -49%
#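 THP-1 cells pretreated 1 hr with compounds (up to 57.5 uM final), then stimulated with LPS (250 ng/mL final) plus ATP (1.25 mM final); secreted IL-1B measured by AlphaLISA after 16 hr, decreased signal indicating inhibition.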
# TDP1 cell CPT: qHTS for Inhibitors of human tyrosyl-DNA phosphodiesterase 1 (TDP1): qHTS in cells in presence of CPT | chicken DT40 Tdp1-/-;hTDP1 cells + 20 nM CPT, ATP luminescence, 48 h | Potency, µM (titrated, usually from 46.2 µM), usual class: inhibitors | 420,000 tested, 12% active; also: nearly all actives have a fitted effect of over 55% in size
#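 Cell growth measured by CellTiter-Glo luminescence after a minimum 48 h, 37 C compound exposure with 20 nM CPT in Tdp1-knockout DT40 cells stably expressing hTDP1, seeded 400/well; qHTS titration format.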
# HT1080 IDH1KD tx: qHTS for induction of synthetic lethality in tumor cells producing 2HG: qHTS for the HT-1080-IDH1KD cell line; HT-1080 IDH1 knockdown viability, ATP luminescence, 48 h; Potency, µM (titrated, usually from 46.1 µM), actives largely listed as cytotoxic; 360,000 tested, 2% active
#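 IDH1KD HT-1080 cells, 750/well, RPMI + 5% FBS; compound pinned after 2 h settling; 48 h, 37 °C; CellTiter-Glo luminescence; % activity normalised to DMSO and no-cell wells; curves fitted, classed by r2 and efficacy.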
# TDP1 cell noCPT: qHTS for Inhibitors of human tyrosyl-DNA phosphodiesterase 1 (TDP1): qHTS in cells in absence of CPT; DT40 Tdp1-/- hTDP1 cells, no CPT, ATP luminescence, 48 h; Potency, µM (highest dose often 46.2 µM), actives largely listed as inhibitors; 420,000 tested, 15% active; AID 686978, 2013; also: nearly all actives have a fitted effect of over 55% in size
#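 Seeded 400 DT40-hTDP1 cells/well (vehicle DMSO, no 20 nM CPT); pinned compounds; ≥48 hr at 37 °C; CellTiter-Glo luminescence as viability measure.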
# 12-LOX inh: Primary qHTS assay for inhibitors of human arachidonate 12S-lipoxygenase (ALOX12): Round 2. Polyunsaturated fatty acid lipoxygenase ALOX12 (Homo sapiens), P18054. purified 12hLO, xylenol orange hydroperoxide absorbance. Potency, µM (titrated, usually from 108 µM), usual class: inhibitors. 580,000 tested, 1.1% active
# Target sequence (P18054 whole entry, looked up): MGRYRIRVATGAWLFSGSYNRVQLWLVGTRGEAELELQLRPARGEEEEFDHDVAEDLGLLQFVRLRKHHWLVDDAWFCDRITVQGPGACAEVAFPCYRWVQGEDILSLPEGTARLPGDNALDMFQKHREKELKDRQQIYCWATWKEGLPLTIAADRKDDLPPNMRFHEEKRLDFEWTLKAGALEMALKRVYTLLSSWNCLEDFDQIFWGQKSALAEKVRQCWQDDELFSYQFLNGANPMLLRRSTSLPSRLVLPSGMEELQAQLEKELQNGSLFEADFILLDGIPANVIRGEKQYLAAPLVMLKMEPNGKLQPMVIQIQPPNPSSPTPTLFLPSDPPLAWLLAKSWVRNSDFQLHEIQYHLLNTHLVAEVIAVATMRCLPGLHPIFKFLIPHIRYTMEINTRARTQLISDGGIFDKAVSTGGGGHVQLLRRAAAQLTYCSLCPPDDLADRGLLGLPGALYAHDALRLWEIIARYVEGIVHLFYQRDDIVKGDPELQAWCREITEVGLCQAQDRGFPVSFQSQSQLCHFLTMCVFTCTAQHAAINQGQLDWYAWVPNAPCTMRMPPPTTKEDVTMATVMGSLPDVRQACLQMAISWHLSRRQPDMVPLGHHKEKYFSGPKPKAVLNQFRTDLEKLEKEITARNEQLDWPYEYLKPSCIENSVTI
#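 Hydroperoxide product was detected by ferrous iron/xylenol orange as the 573 to 405 nm absorbance ratio. Arachidonic acid at 40 uM (final) was turned over for 30 min at room temperature by 150 nM human 12hLO, pH 7.0 Hepes buffer, after 15 min compound preincubation.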
# A number is an active result; i = inactive; ? = inconclusive; nt = no result shown; [ ] = another dose, or the depositor's remark. Shown is part of a subset that was picked to be rich in hits. Unless noted, calls follow the shape of the dose curve; as a rule, active = well fitted curve in the direction sought with a large enough effect; inconclusive = small, poorly fitted or top-dose-only effect, or another doubt; inactive = no such curve, though single readings can be large; an effect the other way counts as inactive or inconclusive.
SMILES,HT1080NT lethal,IL-1B inflam inh,TDP1 cell CPT,HT1080 IDH1KD tx,TDP1 cell noCPT,12-LOX inh
COc1cc(NC(=O)COC(=O)c2cnccn2)c(C)cc1[N+](=O)[O-],i,i,i,i,i,i
COc1ccc(C2CC(c3ccc(Br)cc3)=NN2C(=O)CN2CCCC2)cc1 (configuration not stated),?,-62,?,?,12µM,i
CN(C)c1ccc(/C=C2\C(=O)/C(=C/c3ccc(N(C)C)cc3)c3ccccc32)cc1,nt,nt,?,nt,7.08µM,nt
COc1ccccc1CN[C@H]1CC(C)(C)[C@@H]2C[C@@](C)(O)CC[C@]12CCC(=O)NCCN1CCOCC1,nt,nt,nt,nt,nt,i
Clc1ccc2nnnc(-c3ccccc3)c2c1,?,-100,3.3µM,?,4.1µM,i
COc1cc(-c2n[nH]c(=S)n2-c2ccc(C)cc2)cc(OC)c1OC,i,i,16µM,i,i,?
Cc1ccc(S(=O)(=O)Nc2ccccc2C(O)c2ccccc2)cc1 (configuration not stated),i,i,?,i,18.4µM,?
N#CCc1ccc([N+](=O)[O-])cc1,nt,nt,nt,nt,nt,i
COc1ccc2cc(C(=O)C3CCCN(C(=O)c4cnn(C(C)C)c4)C3)ccc2c1 (configuration not stated),i,i,25.9µM,i,?,i
Cc1cc(=O)oc2cc(OS(=O)(=O)c3ccc(Cl)cc3)ccc12,nt,nt,nt,nt,nt,i
CCN(Cc1ccccc1)c1ccc(/C=C/c2ccnc3ccccc23)cc1,nt,nt,?,nt,11.2µM,nt
CN1/C(=C\C(=O)Nc2ccc(Br)cc2)C(C)(C)c2ccccc21,i,i,?,i,i,?
NS(=O)(=O)c1cccc(NC(=O)CSc2nc3ccc(Cl)cc3[nH]2)c1,i,i,i,i,?,i
COc1cccc(OCc2cc(C(=O)N(Cc3nccn3C)C(C)C)no2)c1,i,i,i,i,i,i
O=C(Nc1ccc2nc(N3CCOCC3)sc2c1)c1ccccc1,i,i,i,i,i,i
Cc1ccc(Cn2cc(CN(C(C)(C)C)S(=O)(=O)c3ccccc3Br)nn2)cc1,nt,nt,nt,nt,nt,i
CC(=O)Nc1ccc(CNc2nc(NCC3CC3)nc3ccsc23)cc1,?,-105,18µM,?,?,?
Cc1ccc(NC(=S)N2CCC(c3nc4ccccc4s3)CC2)cc1,?,-50,?,i[9.24 µM],?,?
Cc1ccc(CN(C(=O)COc2ccc([N+](=O)[O-])cc2)c2ccccn2)o1,nt,nt,i,nt,?,i
COCc1ccc2c(c1)c(OC(C)(C)C(=O)NCCN(C)C)nn2Cc1ccccc1,nt,nt,nt,nt,nt,i
O=S(=O)(Nc1nc2ccccc2nc1NCc1ccccc1)c1ccc(F)cc1,nt,nt,nt,nt,nt,i
N=C1/C(=C/c2cccn2Cc2ccc(Cl)cc2)C(=O)N=C2SC=CN12,16.4µM,i,i,20.6µM,?,i
Cn1cnc2c1c(=O)n(CC(=O)NCc1ccc(OC(F)F)cc1)c(=O)n2C,nt,nt,nt,nt,nt,i
Cc1noc(/C=C/c2ccccc2F)c1S(=O)(=O)N1CCC(C(=O)N2CCN(C)CC2)CC1,?,i,?,?,?,i
Cc1ccc(C(O)(C(=O)NNS(=O)(=O)c2ccc(C)cc2)c2ccc(C)cc2)cc1,i,-52.6,i,i,i,?
SMILES,HT1080NT lethal,IL-1B inflam inh,TDP1 cell CPT,HT1080 IDH1KD tx,TDP1 cell noCPT,12-LOX inh
O=C(c1cnc2ccccc2c1)N1CC[C@H](N2CCOCC2)[C@H](CCCO)C1,nt,nt,nt,nt,nt,i
Cc1c(Cl)cccc1NC(=O)Cn1nnc2sc3c(c2c1=O)CCCC3,nt,nt,i,nt,i,i
CCOC(=O)c1cnc2cc(C(F)(F)F)ccc2c1N1CCN(c2ccc(F)cc2)CC1,nt,nt,?,nt,20.6µM,?
COC(=O)C1=C(C)N(Cc2ccc(C)cc2)C(=O)/C1=C\c1cc(OC)c(OC)c(OC)c1,?,-79,?,16µM,21µM,?
COc1ccccc1Nc1cc(C(=O)NCc2cccs2)c2ccccc2n1,nt,nt,26µM,nt,?,?
Cc1cc(NC(=O)C2CC2)n(-c2nc3ccccc3s2)n1,i,i,i,i,i,i
CCOC(=O)c1c(C)nc2sc3c(c2c1-c1ccc(OC)cc1)NC(c1ccccc1)NC3=O (configuration not stated),i,i,?,i,18µM,i
Cc1cc(C)c(NC(=O)Nc2ccc3c(c2)OCO3)c(C)c1,i,i,11.6µM,i,?,i
CCCCCCCCCCOc1ccc(OC(=O)c2cccnc2)cc1,nt,nt,nt,nt,nt,i
Cc1cccc(-c2nc3cc(NC(=O)c4ccc(C)c([N+](=O)[O-])c4)ccc3o2)c1,nt,nt,nt,nt,nt,i
CN(CC(=O)Nc1ccc(S(=O)(=O)N2CCCC2)cc1)Cc1ccc(Cl)cc1Cl,i,i,18.4µM,i,?,i
Cc1nn(Cc2ccc(Cl)cc2)c(C)c1NC(=O)c1c(-c2ccccc2)noc1C,i,i,16µM,i,i,?
COCc1cc(C)nc(SCC(=O)Nc2ccccc2C)c1C#N,i,i,7.31µM,i,5.8µM,i
COc1ccccc1N1CCN(S(=O)(=O)c2cc(C(=O)Nc3ccc(Oc4ccccc4)cc3)ccc2F)CC1,nt,nt,3.26µM,nt,5.8µM,i
CCc1ccccc1NC(=O)Cn1ccn2nc(-c3ccc(F)cc3)c(CO)c2c1=O,nt,nt,nt,nt,nt,i
CCCCc1nn2c(=O)cc(COC(=O)c3ccccc3NC(=O)c3cccc(C)c3)nc2s1,nt,nt,i,nt,i,i
CCN(C(=O)CSc1nc(-c2ccc(C(C)C)cc2)no1)c1ccccc1,nt,nt,14.6µM,nt,?,i
O=C(CCC1CCN(c2cc(NC3CC3)ncn2)CC1)NCc1ccc(F)cc1F,nt,nt,nt,nt,nt,i
CC1(C(=O)OCC(=O)Nc2ccc3ccccc3c2)CC1(Cl)Cl (configuration not stated),i,-97,?,i,?,i
